In PubChem BioAssay AID1159580 (chemical genetic matrix, 2015):
“And” between values parts separate entries of the source, which are not always exact repeats. Equal entries are not always repeated. The campaign covered roughly 5,500 compounds. About 2,000 (36%) were called active. Roughly 18% stayed inconclusive and do not appear here. No stated cut-off is given here; in the data, active means normalized growth mostly below about 0.91 (no sharp cut-off); inconclusive means no clear call, values can overlap the other calls; inactive means mostly above about 0.92. Some of the results follow.

Assay: chemical genetic growth profiling, strain panel (AID 1159580);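 further: tested at 20 µM; growth read once vehicle control cultures reached saturation at 30 °C; 1 = growth at the plate median or of vehicle wells; lower values mean less growth of the strain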
Conditions: S. cerevisiae deletion strains, growth OD

Measured: normalized growth

CC(C)(Oc1ccc(CCNC(=O)c2ccc(Cl)cc2)cc1)C(=O)O
inactive: locus YAL013W, strain DEP1, hits give low values 1.02 | locus YAL021C, strain ccr4, hits give low values 0.982 | locus YAL026C, strain drs2, hits give low values 0.985 | locus YAL030W, strain snc1, hits give low values 0.996 | locus YBL061C, strain skt5, hits give low values 0.999 | locus YBR009C, strain hhf1, hits give low values 0.975 | locus YBR021W, strain FUR4, hits give low values 1.02 | locus YBR023C, strain chs3, hits give low values 0.986 | locus YBR171W, strain sec66, hits give low values 0.978 | locus YBR229C, strain ROT2, hits give low values 1.01 | locus YBR231C, strain swc5, hits give low values 1.01 | locus YBR279W, strain paf1, hits give low values 0.972 | locus YCL011C, strain gbp2, hits give low values 0.982 | locus YCL016C, strain dcc1, hits give low values 0.971 | locus YCL029C, strain bik1, hits give low values 1.02 | locus YCL069W, strain vba3, hits give low values 0.988 | locus YCR088W, strain abp1, hits give low values 0.985 | locus YDL005C, strain med2, hits give low values 0.984 | locus YDL035C, strain GPR1, hits give low values 1.04 | locus YDL040C, strain nat1, hits give low values 0.995 | locus YDL074C, strain BRE1, hits give low values 1.01 | locus YDL101C, strain DUN1, hits give low values 1.01 | locus YDL134C, strain PPH21, hits give low values 1.05 | locus YDL185W, strain tfp1, hits give low values 1.02 | locus YDL192W, strain arf1, hits give low values 1.01 | locus YDR001C, strain nth1, hits give low values 0.987 | locus YDR069C, strain doa4, hits give low values 0.968 | locus YDR101C, strain arx1, hits give low values 0.995 | locus YDR137W, strain rgp1, hits give low values 0.988 | locus YDR150W, strain NUM1, hits give low values 1.01 | locus YDR159W, strain sac3, hits give low values 0.939 | locus YDR162C, strain NBP2, hits give low values 1.03 | locus YDR195W, strain ref2 0.993 | locus YDR297W, strain sur2, hits give low values 0.998 | locus YDR318W, strain mcm21, hits give low values 1.02 | locus YDR334W, strain swr1, hits give low values 0.995 | locus YDR335W, strain msn5, hits give low values 0.977 | locus YDR388W, hits give low values 1.01 | locus YDR392W, strain spt3, hits give low values 0.882 | locus YDR502C, strain sam2, hits give low values 1.02 | locus YEL003W, strain gim4, hits give low values 1.01 | locus YEL037C, strain rad23, hits give low values 0.99 | locus YEL061C, strain CIN8 (second series), hits give low values 0.997 | locus YEL061C, strain CIN8, hits give low values 1.01 | locus YER015W, strain faa2, hits give low values 0.995 | locus YER016W, strain bim1, hits give low values 0.971 | locus YER110C, hits give low values 1 | locus YER111C, strain swi4, hits give low values 0.984 | locus YER155C, strain BEM2 (second series), hits give low values 0.975 | locus YER155C, strain BEM2, hits give low values 1.01 | locus YER167W, strain BCK2, hits give low values 1.01 | locus YFR010W, strain ubp6, hits give low values 1.01 | locus YGL078C, strain dbp3, hits give low values 1.02 | locus YGL086W, strain mad1, hits give low values 1.01 | locus YGL167C, strain pmr1, hits give low values 1 | locus YGL173C, strain kem1, hits give low values 1 | locus YGL227W, strain vid30, hits give low values 0.977 | locus YGL240W, strain doc1, hits give low values 0.984 | locus YGL248W, strain PDE1, hits give low values 1.01 | locus YGL253W, strain hxk2, hits give low values 0.994 | locus YGR078C, strain PAC10, hits give low values 1 | locus YGR135W, strain pre9, hits give low values 1.02 | locus YGR252W, strain gcn5, hits give low values 1.02 | locus YHR013C, strain ard1, hits give low values 0.963 | locus YHR027C, strain rpn1, hits give low values 0.986 | locus YHR030C, strain SLT2, hits give low values 1.02 and 0.997 | locus YHR079C, strain IRE1 (second series), hits give low values 1.02 | locus YHR079C, strain IRE1, hits give low values 0.995 | locus YHR094C, strain hxt1, hits give low values 1.01 | locus YHR129C, strain ARP1, hits give low values 1.01 | locus YHR142W, strain chs7, hits give low values 0.999 | locus YHR200W, strain rpn10, hits give low values 1.03 | locus YIL066C, strain RNR3, hits give low values 1.02 | locus YIL073C, strain SPO22, hits give low values 1.15 | locus YIL125W, strain kgd1, hits give low values 1.01 | locus YIR030C, strain dcg1, hits give low values 1.02 | locus YJL092W, strain hpr5, hits give low values 0.996 | locus YJL095W, strain BCK1 (second series), hits give low values 0.983 | locus YJL095W, strain BCK1, hits give low values 1 and 0.972 | locus YJL115W, strain asf1, hits give low values 0.978 | locus YJL129C, strain trk1, hits give low values 0.955 | locus YJL134W, strain LCB3, hits give low values 1.01 | locus YJL154C, strain vps35, hits give low values 0.98 | locus YJL164C, strain tpk1, hits give low values 0.986 | locus YJL166W, strain qcr8, hits give low values 0.992 | locus YJL168C, strain set2, hits give low values 1.01 | locus YJL187C, strain SWE1 (second series), hits give low values 1.01 | locus YJL187C, strain SWE1, hits give low values 0.996 | locus YJR043C, strain POL32, hits give low values 1.02 | locus YJR066W, strain TOR1, hits give low values 0.967
